Here are results for 14 compounds from PubChem BioAssay (NCI).

Compounds without any hit were thinned out: in the full panel of roughly 83,000, 20% have a hit.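 In brief: 96-well plates, 48 h treatment, single concentration, percent growth endpoint.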 Unmarked numbers belong to inactive results. Calls of active or inactive are those of the source. Rule for the calls: active = growth percent below 10; inactive = the rest.

Holding throughout (assay): NCI-60 one-dose screen, 48 h (100 = growth as untreated, 0 = no growth, -100 = all killed)
Common to all, as to details: 10 µM unless noted

Test [1] has as its system RPMI-8226 leukemia.
For test [2], the system named is OVCAR-8 ovarian.
The subject of test [3] is OVCAR-5 ovarian.
Test [4] relates to OVCAR-4 ovarian.
For test [5], the system named is IGROV1 ovarian.
Test [6] deals with OVCAR-3 ovarian.
Test [7] has as its system HS 578T breast.
Test [8] concerns NCI/ADR-RES ovarian.
Test [9] deals with T-47D breast.

Take `c1ccc2c3c([nH]c2c1)C(c1ccc(C2NCCc4c2[nH]c2ccccc42)cc1)NCC3` (stereo unspecified): the growth in test [1] was -40.3% (active); in [2] it was -41.4% (active); in test [3], 77%; in [4] it was 23.5%; in test [5], 25.8%; in [6], -65.3% (active). Besides, the growth in test [7] is -16.8% (active); in test [8] it was 63.1%; in [9] it was -59% (active).
Turning to `CSc1nc(-c2ccc(F)cc2)c(C#N)c(N2CCOCC2)n1`, the growth in [1] was 89.2%; in test [2], 92.9%; in [3], 89.2%; in test [4], 90.6%; in test [5], 92%; in [6] it was 98.1%. Moreover, the growth is 91.4% in test [7], 97.5% in test [8] and 79.7% in test [9].
As for `COc1cc2nc3c(=O)n(-c4ccc(C#N)cc4)cnn3c(=O)c2cc1OC`, the growth in [1] was 115%; in test [2] it was 108%; in [3], 93.4%; in [4], 97%; in test [5] it was 103%; in test [6] it was 92.9%. In addition, the growth was 90.8% in test [7], 100% in [8] and 100% in [9].
On to `COc1ccc2nc3nc4ccc[nH]c4cc3c2c1`, for which the growth was 82.9% in [1]; 96.6% in test [2]; 115% in [3]; 92.2% in test [4]; 69.6% in test [5]; 91.8% in test [6]. The growth in test [7] was 92.5%; in [8], 96.1%; in [9] it was 38.3%.
With `O=C(CN1N=C(c2ccc(F)cc2)CCC1=O)Nc1nc2ccccc2s1`, the growth is 26.8% in [1]; -43% (active) in [2]; 16.9% in test [3]; 35.4% in test [4]; -49.5% (active) in test [5]; -40.6% (active) in test [6]. Also, the growth in test [7] is 67.6%; in [8], 6.92% (active); in test [9], 83.3%.
Consider `C=C1C(=O)O[C@H]2[C@H]1CC/C(COC(=O)CCCCCCCCC(=O)OC/C1=C/CC[C@@]3(C)O[C@H]3[C@H]3OC(=O)C(=C)[C@@H]3CC1)=C\CC[C@@]1(C)O[C@@H]21`, for which the growth is -6.37% (active) in test [1]; 10.2% in [2]; 28.9% in [3]; 29% in test [4]; -19.2% (active) in [5]; 2.11% (active) in [6]. The growth is 10.3% in [7], 2.99% (active) in test [8] and -27.3% (active) in test [9].
Consider `CC[C@]12C=CCN3CC[C@@]4(c5cc(NC(=O)CCC(=O)O[C@H]6CC[C@H]7[C@@H]8CC[C@H]9CC(=O)CC[C@]9(C)[C@H]8CC[C@]67C)c(OC)cc5N(C)[C@H]4[C@@](O)(C(=O)OC)[C@@H]1OC(C)=O)[C@@H]32`, for which the growth in [1] was 45.2%; in [2], 75.9%; in test [3], 104%; in test [4], 60.7%; in [5], 69.6%; in test [6], 73.2%. Also, the growth in test [7] was 75.5%; in [8] it was 72.9%; in [9] it was 46.4%.
As to `O=C(CSC(=S)N1CCCCC1)Nc1ccccc1`, the growth was 84.6% in test [1]; 99.4% in test [2]; 106% in [3]; 109% in test [4]; 103% in [5]; 107% in test [6]. The values for the growth in test [7], in [8] and in test [9] were 106%, 102% and 81.7%, respectively.
Turning to `COc1cc(NCC(=O)Nc2cc(Nc3ccc(C)cc3)ncn2)c(Cl)c(OC)c1Cl`, the growth in test [1] is 82.9%; in test [2], 88.4%; in test [3], 92.3%; in test [4] it was 78.5%; in [5], 82.5%; in test [6], 84.3%. The growth in [7] was 83.5%; in test [8], 91.3%; in test [9] it was 70.6%.
On to `O=C(O)C(C(=O)O)c1cccc2ccccc12`, for which the growth is 109% in test [1]; 101% in test [2]; 110% in [3]; 100% in test [4]; 111% in test [5]; 112% in test [6]. Besides, the growth was 102% in test [7], 98.9% in [8] and 92.7% in test [9].
Regarding `CCOC(=O)C1=C(C)n2nc(CC#N)c(C#N)c2NC1c1ccc(CC)cc1` (stereo unspecified), the growth in [1] was 102%; in [2], 104%; in [3] it was 99.8%; in test [4], 93.2%; in test [5], 69.9%; in [6] it was 99.2%. The growth in test [7] was 115%; in test [8] it was 96.9%; in [9], 94.9%.
Consider `O=C(O)c1cn(C2CC2)c2cc(N3CCN(C(=O)CSc4nnc(-c5ccc(Cl)cc5)n4-c4ccccc4)CC3)c(F)cc2c1=O`, for which the growth was 102% in test [1]; 102% in [2]; 121% in test [3]; 110% in test [4]; 107% in [5]; 110% in [6]. The growth is 101% in test [7], 104% in test [8] and 77.9% in [9].
Consider `C#Cc1ccccc1NC(=O)c1sc2nc3c(cc2c1N)CCCCC3`, for which the growth in [1] is 97.4%; in [2] it was 100%; in test [3] it was 105%; in test [4], 103%; in test [5], 103%; in test [6], 105%. Further, the growth is 99.6% in test [7], 105% in [8] and 95% in test [9].
In the case of `COc1ccc2oc(=O)cc(-c3c(C#N)c(N)n4nc(N)c(C#N)c4c3C#N)c2c1`, the growth in [1] was 110%; in test [2] it was 111%; in [3], 96.8%; in test [4] it was 111%; in test [5], 94.4%; in [6], 91.9%. The growth in test [7] is 104%; in test [8], 104%; in test [9], 84.1%.
